High-throughput results as filed in PubChem.
Only some compounds are listed: those with a hit (about 2% of all), similar ones and a draw of the others.
Abeta yeast res – qHTS for compounds that reverse cellular toxicity of Amyloid beta (A-beta) peptide in yeast: Primary Screen. yeast expressing A-beta42, growth rescue, OD600, 48 h; response scale: 0% DMSO, 100% iron-clioquinol control. hit rate 0.063% among 410,000. Potency, µM (top dose mostly 46.1 µM), usual class: activators; note: potency is the fitted concentration of half-maximal effect; nearly all actives have a fitted effect of over 55% in size
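Yeast growth medium received pinned compounds, then yeast cells expressing toxic A-beta were added; plates incubated at 30 C for 48 hr. Growth read as absorbance at 600 nm, normalized to DMSO and equimolar FeCl3 plus clioquinol controls.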
aSyn rescue – qHTS of alpha-syn Inhibitors. hit rate 0.14% among 370,000. Potency, µM (titrated, usually from 46.1 µM), for inactives: at the highest dose growth rescue (activation), most hits filed as activators. AID 652106, 2013. Yeast expressing alpha-synuclein, growth rescue, BacTiter-Glo, 24 h; note: potency is the fitted concentration of half-maximal effect; % of control where 0% means no effect; nearly all actives have a fitted effect of over 65% in size
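Rescue of yeast growth: cells expressing toxic alpha-synuclein, induced in galactose at OD600 0.02, incubated with compound 24 h at 30 C. ATP luminescence quantified growth; inhibitors of toxicity appear as activators.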
LDHA block – qHTS assay for inhibitors of human lactate dehydrogenase | activity change, % (values are at about 110 or 230 µM) | hit rate 0.15% among 480,000 | AID 1347041, 2019 | purified LDHA, NADH/diaphorase-resazurin fluorescence; hits give low values; in the data active = activity change below about -30%; inconclusive = mostly about -25% to -30%;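 note: plate controls were DMSO wells for no effect and wells without enzyme for full effect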
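Remaining NADH was detected by diaphorase (0.133 mg/mL) converting 37 µM resazurin to fluorescent resorufin, read at 0 and 20 minutes. The preceding 5-minute room-temperature reaction used 2 nM LDHA, 0.2 mM sodium pyruvate and 0.06 mM NADH at pH 7.4.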
FUS suppressor – qHTS for Suppressors of FUS Proteinopathy: Primary screen using FUS-linked yeast assay; S. cerevisiae FUS-expressing, growth rescue, OD600, 24 h; hit rate 0.24% among 390,000; Potency, µM (doses to about 76.6 µM), usual class: activators;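 note: potency is the fitted concentration of half-maximal effect; plate controls were DMSO vehicle for no effect and reference control for full effect; nearly all actives have a fitted effect of over 55% in size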
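Galactose (2%) drives FUS expression in yeast precultured in raffinose; seeding density OD 0.005. Test compounds incubated 24hr at 30C and 99% humidity before absorbance at 600 nm was measured.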
mIDH1 inhibitor – qHTS for Inhibitors of mutant isocitrate dehydrogenase 1 (IDH1): qHTS. Isocitrate dehydrogenase [NADP] cytoplasmic (Homo sapiens), O75874. Potency, µM (doses to about 76.6 µM), for inactives: at the highest dose activity change, negative = inhibition, actives largely listed as inhibitors. hit rate 0.093% among 390,000. IDH1-R132H enzyme, NADPH consumption, diaphorase/resazurin fluorescence; note: potency is the fitted concentration of half-maximal effect; % is set by controls: 0 for no effect and ±100 for the full control effect; nearly all actives have a fitted effect of over 65% in size
Target sequence (O75874 whole entry R132H, stated change not applied): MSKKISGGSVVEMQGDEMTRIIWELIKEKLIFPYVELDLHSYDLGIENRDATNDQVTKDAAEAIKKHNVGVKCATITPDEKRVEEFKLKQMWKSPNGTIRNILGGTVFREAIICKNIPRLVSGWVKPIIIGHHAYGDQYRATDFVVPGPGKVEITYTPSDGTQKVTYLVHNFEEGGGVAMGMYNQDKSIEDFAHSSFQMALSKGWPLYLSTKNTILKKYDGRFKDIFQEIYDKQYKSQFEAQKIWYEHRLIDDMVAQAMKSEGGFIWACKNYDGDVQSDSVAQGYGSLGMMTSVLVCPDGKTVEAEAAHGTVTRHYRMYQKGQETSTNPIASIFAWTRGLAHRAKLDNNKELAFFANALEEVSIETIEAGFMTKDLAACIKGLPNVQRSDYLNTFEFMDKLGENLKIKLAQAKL
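IDH1-R132H (0.5 ug/mL) preincubated 30 min with compound, then NADPH (0.016 mM) and alpha-KG (2 mM) added; 80 min at RT, pH 7.5. Remaining NADPH coupled via diaphorase/resazurin to fluorescence (540/590 nm); concentration-response curves normalized to no-enzyme control.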
TDP-43 yeast inh – qHTS of TDP-43 Inhibitors | TDP-43 expressing yeast growth rescue, BacTiter-Glo, 24 h | Potency, µM (series often up to 46.1 µM), inactives show at the top dose growth rescue (activation), most hits filed as activators | hit rate 1.8% among 410,000; note: potency is the fitted concentration of half-maximal effect; % of control where 0% means no effect; nearly all actives have a fitted effect of over 50% in size
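Yeast cells expressing TDP-43 under galactose induction are exposed to compounds for 24 hr at 30 deg C. BacTiter-Glo luminescence measures growth, so protective compounds score as activators.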
Numbers without * were called inactive; i = inactive; u = inconclusive; x = no result shown; [ ] = dose if it differs, or a comment. Unless noted, calls come from the whole dose curve; as a rule, active = well fitted curve in the direction sought with a large enough effect; inconclusive = small, poorly fitted or top-dose-only effect, or another doubt; inactive = no such curve, though single readings can be large; an effect the other way counts as inactive or inconclusive.

SMILES	Abeta yeast res	aSyn rescue	LDHA block	FUS suppressor	mIDH1 inhibitor	TDP-43 yeast inh
Cc1ccc(OCC(=O)Nc2ccc(C)c(S(=O)(=O)N3CCCCC3)c2)c([N+](=O)[O-])n1	i	1%	-8	i	4%	14µM*
COc1cc(CNC(=O)c2cc(-c3cc(F)ccc3OC(C)C)n[nH]2)cc(OC)c1	i	-1%	-6	i	x	u
CCn1c2ccccc2c2nc3ccccc3nc21	i	-5%	-2	i	6%	10µM*
CC(C)(C)c1ccc(NC(=S)NCc2cccs2)cc1	i	-9%	-1	i	6%	13µM*
COc1cc(/C=C(/C#N)C(=O)c2ccccc2)ccc1OC(=O)c1ccc(F)cc1	x	x	11	x	x	x
COc1ccc(C)cc1NC(=O)c1cccc(-n2cccc2)c1	x	x	-7	x	x	x
COc1cccc(C(O)c2nc(-c3ccc(N(C)C)cc3)cs2)c1 (configuration not stated)	i	14%	-4	i	x	25%
COc1ccc(-c2nc(Cn3c(SCc4ccccc4F)nc4ccncc43)c(C)o2)cc1	i	2%	-3	i	4%	13%
Brc1ccccc1C1CC(c2ccccc2)=Nc2ccccc2N1 (configuration not stated)	i	-21%	3	i	-4%	35µM*
O=C(NCCc1ccccc1)c1ccc(Cl)cc1[N+](=O)[O-]	i	2%	0	i	5%	11µM*
CCNC(=O)c1cc2c(s1)CCC(C(C)(C)C)C2 (configuration not stated)	x	x	2	x	x	x
Clc1cccc(Cc2c(-c3cccc(Br)c3)nc3c4ccccc4ccn23)c1	i	-3%	-4	i	x	20%
COc1ccccc1N1CCN(C(=O)c2cc(C3CC3)on2)CC1	i	1%	-2	i	2%	13µM*
Cc1ccc(C)n1-n1cnc2sc3c(c2c1=O)CCC3	i	8%	-3	i	0%	21%
COC(=O)N/N=C/c1ccc(-c2ccccc2Cl)o1	i	5%	-2	i	6%	20µM*
COc1cc(OC)cc(C(=O)Nc2cc(NC(=O)c3ccco3)ccc2OC)c1	i	-8%	2	i	6%	-3%
Cc1ccccc1Cn1cnc2ccccc2c1=O	i	5%	-11	i	4%	u
Nc1nc(Nc2ccccc2)nc(C(F)(F)F)n1	i	-24%	-5	i	8%	-1%[1.82 µM]
COc1cc(OC)cc(C(=O)Nc2ccc(Nc3ccccc3)cc2)c1	i	9%	3	25µM*	-7%	-18%
COc1ccc(-c2ccc(NS(=O)(=O)c3ccccc3Cl)cc2)nn1	i	x	4	i	-8%	18%
COc1ccc(C2=CC(=O)C[C@H](c3ccc(F)cc3)C2)cc1F	i	8%	-6	u	-2%	22µM*
O=C(COc1ccc(Br)cc1)Nc1ccc2c(=O)c3ccccc3oc2c1	x	x	-10	x	x	x
CCCOc1ccc(F)cc1-c1cc(C(=O)NCc2ccccc2OC)[nH]n1	i	19%	-6	i	x	35µM*
COc1ccc(NC(=O)c2cccc3c(-c4cnn(C)c4)coc23)cc1	i	9%	-8	i	x	13µM*
COc1ccc2c(c1)C(=O)CC(c1ccc(OC)c(OC)c1)O2 (configuration not stated)	i	2%	0	i	8%	15%
SMILES	Abeta yeast res	aSyn rescue	LDHA block	FUS suppressor	mIDH1 inhibitor	TDP-43 yeast inh
N#CC1(NC(=O)CSc2ccc(C(F)(F)F)cn2)CCCCCC1	x	x	-9	x	x	x
Cc1cccc(C)c1NC(=O)CSCc1cc(=O)n2ccsc2n1	x	x	10	x	x	x
N#C/C(=C/c1ccccc1OC(F)(F)F)c1ccccn1	x	x	-3	x	x	x
CCc1ccccc1N(C)C(=O)C1CCCN(c2ncnc3c2nc2n3CCCCC2)C1 (configuration not stated)	i	x	-1	i	33%	11µM*
O=C(Nc1cc([N+](=O)[O-])ccc1O)c1ccc2c(c1)C(=O)N(Cc1ccco1)C2=O	i	-4%	-56*	i	11%	-22%
O=C(/C=C/c1ccc(Cl)cc1Cl)N1CCN(c2ccccc2[N+](=O)[O-])CC1	i	u	-7	i	6%	13µM*
N#C/C(=C\c1ccccc1[N+](=O)[O-])c1nc(C2CC2)cs1	i	1%	2	x	8%	14µM*
COc1ccc(-n2c(C)nc3c(cnn3-c3ccc(C)c(C)c3)c2=O)cc1Cl	i	x	-2	i	10%	1%
CC(=O)OCc1c(-c2ccccc2)c2cc([N+](=O)[O-])ccc2n1C	i	1%	-1	i	3%	-3%
N#CCCN1CCN(C(=S)c2ccc(-c3ccc(Cl)cc3)o2)CC1	i	7%	2	i	9%	13µM*
COc1ccc(NC(=O)C(C)N2CCN(C)CC2)cc1 (configuration not stated)	i	3%	-24	i	-1%	-12%
COC(=O)c1sccc1NC(=O)Nc1ccc(OC)cc1OC	i	-1%	-1	i	28%	20%
CCCCc1ccc(NC(=O)CN(C)CC(=O)Nc2ccccc2Cl)cc1	u	27%	-9	35µM*	-8%	13%
Cc1ccc(OCCOc2cccc(Br)c2)c([N+](=O)[O-])n1	i	2%	-4	i	9%	14µM*
Nc1c(C(=O)Nc2ccc(OC(F)(F)F)cc2)sc2nc(-c3ccncc3)ccc12	i	x	-18	i	-15%	22%
Cc1ccc(CCNC(=O)c2sc3ncccc3c2-n2cccc2)cc1	i	x	-3	i	12%	20%
Nc1cccc2c1C(=O)N(c1ccccc1)C2=O	i	-17%	0	i	0%	35µM*
CCOC(=O)C(C(=O)OCC)C(Nc1cccc(Br)c1)c1ccccc1 (configuration not stated)	i	1%	-1	i	6%	13µM*
c1ccc(-c2cc3c(N4CCN(c5ncccn5)CC4)ncnc3s2)cc1	i	-10%	-10	i	-5%	20%
CCOC(=O)N1CCN(c2c(-c3ccc(C(C)C)cc3)c(=O)c2=O)CC1	i	0%	-5	i	-3%	20µM*
